High-throughput results from PubChem BioAssay.
SARS PLpro yeast = blocks SARS-CoV papain-like protease in a yeast assay. hit rate 0.19% among 330,000. Potency, µM (highest dose often 32.9 µM), usual class: activators. S. cerevisiae expressing SARS-CoV PLpro, growth rescue; calls by dose curve; also: nearly all actives have a fitted effect of over 55% in size
MARV entry inh = blocks Marburg virus binding to or entry into cells; Marburg virus pseudotyped entry inhibition, cell reporter; Potency, µM (titrated, usually from 37.8 µM), actives largely listed as inhibitors; hit rate 1.8% among 300,000; calls by dose curve; tested in HEK293 cells
HCV inhibitor = inhibitors of hepatitis C virus infection | hit rate 3.4% among 340,000 | Huh7.5.1 HCVcc-Cre infection, luciferase reporter, 44 h | Potency, µM (titrated, usually from 41.8 µM), usual class: inhibitors; active = well fitted inhibition curve with a large enough effect; inconclusive = small, poorly fitted or top-dose-only effect, or another doubt; inactive = no such curve, though single readings can be large or run the other way
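Infectious HCVcc-Cre (~0.5 moi) was added to cells just after compound, with cells seeded 4 h earlier at 1,000 per well. Luciferase activity after 44 h culture reported infection; substrate was incubated 15 min at room temperature before reading.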
LASV entry inh = inhibitors of Lassa virus binding or cell entry | Lassa virus pseudotype entry inhibition, cell reporter | Potency, µM (top dose mostly 37.9 µM), usual class: inhibitors | AID 540256 | hit rate 1.2% among 300,000; calls by dose curve; tested in HEK293 cells; also: nearly all actives have a fitted effect of over 50% in size
FMDV inh = foot and mouth disease virus antiviral activity. FMDV antiviral cell-based qHTS. Potency, µM (top dose mostly 57.9 µM), usual class: inhibitors. hit rate 1.2% among 410,000; calls by dose curve; tested in HEK293T cells; also: read-out not given here; nearly all actives have a fitted effect of over 45% in size
HCMV antiviral = blocks human cytomegalovirus replication. activity change, negative = inhibition, % at 57.5 µM. HFF cells, HCMV-luciferase reporter, 72 h; stronger effect = lower value. hit rate 4.5% among 410,000; in the data active = activity change below about -60%; inconclusive = no clear call, values can overlap the other calls; inactive = above about -39%
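Compounds were evaluated in HFFs infected with an HCMV luciferase reporter virus (MOI 1 PFU/cell). Luciferase in lysates collected 72 h post infection served as the replication measure.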
Numbers stand for hits; . = inactive; ? = inconclusive; / = no result shown; [ ] = another dose, or the depositor's remark. A selection: hits, their analogues and other compounds. The true share with any hit is near 8%.

SMILES	SARS PLpro yeast	MARV entry inh	HCV inhibitor	LASV entry inh	FMDV inh	HCMV antiviral
CCc1cc2c(SCC(=O)N3CC(=O)Nc4ccccc43)ncnc2s1	.	.	.	.	.	-60
CS(=O)(=O)Nc1cccc(NC(=O)c2ccc(-n3ccnc3)c3ccoc23)c1	/	/	/	/	.	-63
Cc1csc2nc(COC(=O)CNC(=O)c3ccccc3Cl)cc(=O)n12	/	/	/	.	.	.
CCC(CC)c1nnc(NC(=O)c2cc([N+](=O)[O-])ccc2N2CCCCC2)s1	.	?	7.1µM	?	.	.
COc1ccc(/C=C/C(=O)NC(=S)NNC(=O)Cc2cccs2)cc1OC	.	?	.	.	.	.
O=C(CC1(O)C(=O)N(C/C=C/c2ccccc2)c2ccccc21)c1ccccn1 (stereo not given)	.	.	.	?	.	-70.7
CCCc1ccc(C2Sc3ccccc3NC3=C2C(=O)c2ccccc23)cc1 (stereo not given)	/	?	/	?	.	-92.6
Fc1ccc(CNc2nc(-c3ccc(Cl)cc3)cc(C(F)(F)F)n2)cc1	/	.	/	.	.	.
CC(=O)c1ccc(F)c(-c2cc(C)cc3c2OC(CNC(=O)c2ccnn2C)C3)c1 (stereo not given)	/	/	/	/	.	/
Cc1ccc(-c2cnc(C3CC3)o2)cc1S(=O)(=O)Nc1ccc(F)cc1Cl	/	/	/	.	.	.
COc1ccc([C@]23Cc4cc(OC)c(OC)cc4[C@H](O2)C2=C(CCCC2=O)O3)cc1	/	.	/	/	/	/
CCn1c(C(=O)Nc2c(C)cccc2C)cc2sc(Cl)cc21	/	.	/	/	?	.
N#Cc1ccc(CN2CCCC3(CCN(S(=O)(=O)c4ccccc4)CC3)C2)cc1	/	/	/	/	.	/
Cc1ccc(/C=C2\C(=O)NC(=S)N(c3ccccc3F)C2=O)s1	.	?	?	?	?	-101
CCS(=O)(=O)N1CCC(C(=O)NCc2ccc3c(c2)OCO3)CC1	.	.	.	.	.	.
Clc1ccccc1CN(Cc1ccco1)Cc1nnnn1C1CCCC1	/	.	10µM	.	.	.
O=C1CCC[C@H]2[C@@H](Cc3ccccc3)[C@@H](NS(=O)(=O)Cc3ccccc3)CC[C@]23CCCN13	/	/	/	/	/	.
COc1ccc(CN2CCN(CC3CC3)CC2CCO)c(C)c1C (stereo not given)	.	/	.	/	.	.
CCOc1ccc2nc(N[C@@](NC(C)=O)(C(=O)OC)C(F)(F)F)sc2c1	/	.	/	/	/	/
O=C(OC1CCCCC1)c1ccc(NC(=O)C2CCCCC2)cc1	.	?	25.1µM	?	.	.
Cc1ccc(/C=C/c2onc(C)c2S(=O)(=O)N2CCC(C(=O)N(CCC(C)C)Cc3ccco3)CC2)cc1	/	/	/	.	.	.
O=S(=O)(c1cccs1)N1CCN(CC(O)COc2cc(Cl)ccc2Cl)CC1 (stereo not given)	.	?	?	?	?	-61
CN(C)C=Nc1c(C(=O)c2ccccc2)sc2nccc(N(C)C)c12	.	.	?	.	.	-75
CCCn1c2c(c(O)c(C(=O)Nc3ccccn3)c1=O)CCCC2	.	.	/	/	/	/
CC1Cc2nc(SCC(=O)N3CCCc4ccccc43)n(C)c(=O)c2S1 (stereo not given)	.	/	11.2µM	/	?	.
SMILES	SARS PLpro yeast	MARV entry inh	HCV inhibitor	LASV entry inh	FMDV inh	HCMV antiviral
CCC(=O)Nc1ccc(S(=O)(=O)N2CCc3ccccc32)cc1	.	/	.	/	?	.
Cc1c([N+](=O)[O-])c2ccc(O)cc2n1-c1ccccc1	.	/	?	/	.	-68
CC(C)(C)OC(=O)N1CCC(c2c(C(=O)NCCN3CCOCC3)cnn2-c2ccc(F)cc2)CC1	/	/	/	.	.	.
Cc1ccc(C(=O)CSc2ncnc3ccccc23)o1	.	?	.	?	.	-60
O=S1(=O)C=C(Sc2nc3cc(Cl)ccc3o2)c2ccccc21	.	7.9µM	7.9µM	?	28µM	/
COc1cc(N=c2ssnc2Cl)c(OC)cc1Cl	.	16.4µM	?	?	?	.
Cc1ccc(N2CC(NC(=O)C(=O)c3c[nH]c4ccccc34)CC2=O)cc1 (stereo not given)	/	/	/	.	.	.
C=Cn1cc[n+](CC(=O)c2ccc(Br)cc2)c1	.	/	.	/	.	.
NC(=S)n1[nH]c(-c2ccc([N+](=O)[O-])cc2)c(N=Nc2ccc(O)cc2)c1=O	.	.	.	.	.	.
Cc1ccc(Nc2c(-c3ccccn3)nc3cccc(C)n23)cc1	.	/	6.31µM	/	?	.
CCCC1(C)C(C#N)(C#N)C1(C#N)C#N	/	16.4µM	/	4.11µM	/	/
CCOc1ccc(-c2ncncc2-c2ccccc2OC)c(O)c1	.	?	.	.	.	.
CCCNC(=O)c1oc2ccc3c(c2c1C)C(=O)CC(C)(C)O3	.	?	10µM	.	.	.
O=C(Nc1cccc([N+](=O)[O-])c1)Nc1cccc([N+](=O)[O-])c1	.	?	?	?	?	?
C/C(=N/NC(=O)c1cc2ccccc2cc1O)c1ccco1	.	/	.	/	.	-72.6
Cc1ccc(-n2ncc3c(N4CCN(c5ccccc5)CC4)ncnc32)c(C)c1	.	.	4.47µM	?	3.16µM	-81.8
CCc1ccc(NC(=O)C2CCN(C(=O)N3CC(CC)Oc4ccccc43)CC2)cc1 (stereo not given)	/	/	/	.	?	.
Cc1cc(O)c(C(c2cccc(F)c2)N2CCN(c3ccccc3)CC2)c(=O)n1Cc1ccco1 (stereo not given)	/	/	/	.	.	.
Cc1cccc2cc(CN(CC3CCCO3)C(=O)c3ccccc3F)c(N(C)C)nc12 (stereo not given)	/	/	/	/	.	/
CN(C)c1ccc(-c2cncnc2NCc2ccccc2)cc1	/	/	/	/	.	/
Cc1ccccc1C(=O)N1Cc2cnnn2-c2ccccc2C1C#N (stereo not given)	/	/	.[8.37 µM]	/	.	.
COc1ccc(N(C)S(=O)(=O)c2cccc(C(=O)Nc3nc(C)cs3)c2)cc1	.	/	?	/	.	.
Cn1cc(C(=O)c2ccc(Cl)cc2Cl)cc1C(=O)N/N=C(\N)COc1ccc(Cl)cc1	.	?	12.6µM	?	?	.
CC(C)(C)NC(=O)CSc1nc(Cc2ccccc2)nc2ccccc12	.	/	12.6µM	/	.	-66.8
CCOC(=O)[C@]12Cc3cc(C)ccc3[C@H]1N(C1CCCCC1)C(=O)c1cc(OC)ccc12	/	/	/	/	3.5µM	-104
SMILES	SARS PLpro yeast	MARV entry inh	HCV inhibitor	LASV entry inh	FMDV inh	HCMV antiviral
COC(=O)[C@]12CCCCC=C1N(Cc1ccc3c(c1)OCO3)C(=O)[C@H](CC(=O)N1CCCCC1)C2	/	/	/	/	.	-70
COc1ccc(NC(=O)c2cccc(N3C(=O)C4C5C=CC(C6CC56)C4C3=O)c2)c(OC)c1 (stereo not given)	.	?	.	18µM	.	.
CCCCN(CC)CCCNC(=O)CCN1N=C(c2ccc(OC)cc2)CCC1=O	/	/	/	.	.	.
CC(=O)c1c(C)[nH]c(C(=O)Nc2cccc(S(=O)(=O)N(C)c3ccccc3)c2)c1C	.	13µM	25µM	?	.	.
COc1cc2cc(Br)cc(Br)c2nc1C	.	.	11.2µM	.	.	.
COc1ccc(N2CCN(c3nc(NCCc4ccc(OC)c(OC)c4)nc(OC)n3)CC2)cc1	/	?	11µM	?	25µM	-90
CCc1ccc2nc(SCC(=O)N3CC(=O)Nc4ccccc43)c(C#N)cc2c1	.	?	4.5µM	.	.	.
Cc1nc2ncnn2c(C)c1CCC(=O)NCCc1ccccc1	.	.	.	.	.	.
CCOc1cccc(/C=N/NC(=O)c2cc(-c3cccn3C)n[nH]2)c1O	.	?	11.2µM	22.4µM	.	.
CC(C)NC(=O)CSc1nc(Cc2cccs2)nc2ccccc12	.	.	.	.	/	-81.3
